Source: PMC11066047

Key:
[1] = biological target: Heat shock protein homolog SSE1 (UniProt P32589); experiment: cross-link between two proteins; cross-linking mass spectrometry
[2] = biological target: Heat shock protein homolog SSE2 (UniProt P32590); experiment: as above
[3] = biological target: Isocitrate dehydrogenase [NAD] subunit 1, mitochondrial (UniProt P28834); experiment: as above
[4] = biological target: Large ribosomal subunit protein eL30 (UniProt P14120); experiment: as above
[5] = biological target: Small ribosomal subunit protein eS7A (UniProt P26786); experiment: cross-link between two proteins
[6] = biological target: Large ribosomal subunit protein eL31A (UniProt P0C2H8); experiment: cross-link between two proteins; cross-linking mass spectrometry
[7] = biological target: Large ribosomal subunit protein eL32 (UniProt P38061); experiment: as above
[8] = biological target: Ribosome biogenesis protein ALB1 (UniProt P47019); experiment: as above
Zuotin = Zuotin (UniProt P32527); experiment: as above
[9] = biological target: Large ribosomal subunit protein eL38 (UniProt P49167); experiment: as above
[10] = biological target: Large ribosomal subunit protein eL6A (UniProt Q02326); experiment: as above
[11] = biological target: Large ribosomal subunit protein eL8B (UniProt P29453); experiment: as above
Pescadillo homolog = Pescadillo homolog (UniProt P53261); experiment: as above
[12] = biological target: Proteasome-interacting protein CIC1 (UniProt P38779); experiment: as above
[13] = biological target: Large ribosomal subunit protein uL13B (UniProt P26785); experiment: as above
[14] = biological target: Large ribosomal subunit protein uL4A (UniProt P10664); experiment: as above
[15] = biological target: Large ribosomal subunit protein uL4B (UniProt P49626); experiment: as above
[16] = biological target: Mitochondrial import inner membrane translocase subunit TIM14 (UniProt Q07914); experiment: as above
[17] = biological target: NET1-associated nuclear protein 1 (UniProt Q02931); experiment: cross-link between two proteins
[18] = biological target: Nucleolar complex protein 14 (UniProt Q99207); experiment: cross-link between two proteins
[19] = biological target: Ribosomal RNA-processing protein 12 (UniProt Q12754); experiment: cross-link between two proteins
Nucleolar protein 56 = Nucleolar protein 56 (UniProt Q12460); experiment: cross-link between two proteins
Nucleolar protein 58 = Nucleolar protein 58 (UniProt Q12499); experiment: cross-link between two proteins; cross-linking mass spectrometry
Prohibitin-2 = Prohibitin-2 (UniProt P50085); experiment: as above
[20] = biological target: Proteasome subunit alpha type-2 (UniProt P23639); experiment: as above
[21] = biological target: Proteasome subunit beta type-3 (UniProt P25451); experiment: as above
[22] = biological target: Proteasome subunit alpha type-3 (UniProt P23638); experiment: as above
[23] = biological target: Proteasome subunit alpha type-6 (UniProt P40302); experiment: as above
[24] = biological target: Protein transport protein SBH2 (UniProt P52871); experiment: as above
[25] = biological target: Ribosome biogenesis protein BMS1 (UniProt Q08965); experiment: cross-link between two proteins
[26] = biological target: Ribosome biogenesis protein MAK21 (UniProt Q12176); experiment: cross-link between two proteins; cross-linking mass spectrometry
[27] = biological target: Ribosome biogenesis protein YTM1 (UniProt Q12024); experiment: as above
RuvB-like protein 2 = RuvB-like protein 2 (UniProt Q12464); experiment: as above
[28] = biological target: Small ribosomal subunit protein RACK1 (UniProt P38011); experiment: as above
[29] = biological target: Small ribosomal subunit protein uS10 (UniProt P38701); experiment: as above
[30] = biological target: Small ribosomal subunit protein uS5 (UniProt P25443); experiment: as above
[31] = biological target: Small ribosomal subunit protein eS12 (UniProt P48589); experiment: as above
[32] = biological target: Small ribosomal subunit protein eS25A (UniProt Q3E792); experiment: as above
[33] = biological target: Small ribosomal subunit protein eS28A (UniProt Q3E7X9); experiment: cross-link between two proteins
[34] = biological target: Small ribosomal subunit protein uS11B (UniProt P39516); experiment: cross-link between two proteins; cross-linking mass spectrometry
[35] = biological target: Small ribosomal subunit protein uS7 (UniProt P26783); experiment: as above
[36] = biological target: Succinate--CoA ligase [ADP-forming] subunit alpha, mitochondrial (UniProt P53598); experiment: as above
[37] = biological target: U3 small nucleolar RNA-associated protein 12 (UniProt Q12220); experiment: as above
[38] = biological target: U3 small nucleolar RNA-associated protein 15 (UniProt Q04305); experiment: as above
[39] = biological target: U3 small nucleolar RNA-associated protein 16 (UniProt Q08492); experiment: cross-link between two proteins
[40] = biological target: U3 small nucleolar RNA-associated protein 21 (UniProt Q06078); experiment: cross-link between two proteins
[41] = biological target: U3 small nucleolar RNA-associated protein 22 (UniProt P53254); experiment: cross-link between two proteins
[42] = biological target: U3 small nucleolar RNA-associated protein MPP10 (UniProt P47083); experiment: cross-link between two proteins
[43] = biological target: Ubiquitin-like protein MDY2 (UniProt Q12285); experiment: cross-link between two proteins; cross-linking mass spectrometry
[44] = biological target: rRNA-processing protein FCF2 (UniProt Q12035); experiment: cross-link between two proteins

Chain of Proteasome subunit alpha type-2 (P23639 whole entry): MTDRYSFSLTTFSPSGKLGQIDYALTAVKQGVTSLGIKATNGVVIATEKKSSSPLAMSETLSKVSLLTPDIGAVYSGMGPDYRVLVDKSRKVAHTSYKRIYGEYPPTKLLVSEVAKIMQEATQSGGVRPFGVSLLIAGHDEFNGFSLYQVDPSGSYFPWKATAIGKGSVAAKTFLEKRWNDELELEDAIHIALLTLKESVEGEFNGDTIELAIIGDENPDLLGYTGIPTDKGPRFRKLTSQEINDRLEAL
Chain of Small ribosomal subunit protein uS5 (P25443 whole entry): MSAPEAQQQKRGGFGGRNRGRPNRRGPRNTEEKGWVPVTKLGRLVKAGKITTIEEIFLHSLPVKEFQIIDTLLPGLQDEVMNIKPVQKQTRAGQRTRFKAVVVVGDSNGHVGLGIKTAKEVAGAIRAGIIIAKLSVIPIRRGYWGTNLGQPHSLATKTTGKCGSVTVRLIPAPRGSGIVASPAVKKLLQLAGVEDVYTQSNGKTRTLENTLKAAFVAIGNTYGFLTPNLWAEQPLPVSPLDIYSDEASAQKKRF
Chain of Heat shock protein SSA1, P10591 (P10591 whole entry): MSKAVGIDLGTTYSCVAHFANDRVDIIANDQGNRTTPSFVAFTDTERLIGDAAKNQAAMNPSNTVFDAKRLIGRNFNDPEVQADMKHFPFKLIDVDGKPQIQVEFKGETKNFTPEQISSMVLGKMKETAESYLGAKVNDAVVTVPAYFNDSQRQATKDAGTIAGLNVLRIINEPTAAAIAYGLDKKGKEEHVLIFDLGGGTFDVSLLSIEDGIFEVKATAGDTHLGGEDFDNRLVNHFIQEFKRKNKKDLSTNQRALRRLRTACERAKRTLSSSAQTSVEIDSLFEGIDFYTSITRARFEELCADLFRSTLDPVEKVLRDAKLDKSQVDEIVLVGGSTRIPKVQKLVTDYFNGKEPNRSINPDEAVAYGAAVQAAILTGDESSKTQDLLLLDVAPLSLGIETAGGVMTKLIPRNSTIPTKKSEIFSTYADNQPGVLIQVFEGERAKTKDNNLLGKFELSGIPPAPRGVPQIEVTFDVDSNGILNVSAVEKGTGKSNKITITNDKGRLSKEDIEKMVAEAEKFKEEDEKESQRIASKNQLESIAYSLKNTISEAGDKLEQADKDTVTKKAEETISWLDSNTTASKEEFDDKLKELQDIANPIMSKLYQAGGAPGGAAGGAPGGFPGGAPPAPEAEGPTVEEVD
Chain of Proteasome subunit beta type-3 (P25451 whole entry): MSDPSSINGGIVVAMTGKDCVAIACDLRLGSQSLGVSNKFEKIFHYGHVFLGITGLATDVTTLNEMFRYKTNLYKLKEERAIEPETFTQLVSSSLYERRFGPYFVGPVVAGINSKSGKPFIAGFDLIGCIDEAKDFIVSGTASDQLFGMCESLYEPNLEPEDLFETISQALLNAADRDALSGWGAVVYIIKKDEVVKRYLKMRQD
Chain of Small ribosomal subunit protein eS28A (Q3E7X9 whole entry): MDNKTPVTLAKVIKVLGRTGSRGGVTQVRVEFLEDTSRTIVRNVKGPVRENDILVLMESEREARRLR
Chain of Large ribosomal subunit protein eL8B (P29453 whole entry): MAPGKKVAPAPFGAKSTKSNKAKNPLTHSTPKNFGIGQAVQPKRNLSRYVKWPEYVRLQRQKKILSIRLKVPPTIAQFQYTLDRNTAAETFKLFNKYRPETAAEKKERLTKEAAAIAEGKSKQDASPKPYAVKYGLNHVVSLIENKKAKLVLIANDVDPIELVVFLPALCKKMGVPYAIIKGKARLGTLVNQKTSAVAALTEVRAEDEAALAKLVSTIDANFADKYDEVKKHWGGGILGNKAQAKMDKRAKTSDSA
Chain of Ribosome biogenesis protein YTM1 (Q12024 whole entry): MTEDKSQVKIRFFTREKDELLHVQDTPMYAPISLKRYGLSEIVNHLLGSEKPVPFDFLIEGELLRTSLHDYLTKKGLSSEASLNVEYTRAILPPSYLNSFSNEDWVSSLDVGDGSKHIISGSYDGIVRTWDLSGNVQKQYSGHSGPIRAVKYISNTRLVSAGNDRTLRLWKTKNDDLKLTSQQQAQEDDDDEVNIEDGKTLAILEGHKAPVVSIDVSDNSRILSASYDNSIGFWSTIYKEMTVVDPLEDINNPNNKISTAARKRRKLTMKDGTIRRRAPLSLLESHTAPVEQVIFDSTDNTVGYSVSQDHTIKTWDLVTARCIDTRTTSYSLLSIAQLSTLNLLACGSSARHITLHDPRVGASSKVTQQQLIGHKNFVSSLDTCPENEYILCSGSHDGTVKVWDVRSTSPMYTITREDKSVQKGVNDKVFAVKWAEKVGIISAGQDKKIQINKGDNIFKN
Chain of Pescadillo homolog (P53261 whole entry): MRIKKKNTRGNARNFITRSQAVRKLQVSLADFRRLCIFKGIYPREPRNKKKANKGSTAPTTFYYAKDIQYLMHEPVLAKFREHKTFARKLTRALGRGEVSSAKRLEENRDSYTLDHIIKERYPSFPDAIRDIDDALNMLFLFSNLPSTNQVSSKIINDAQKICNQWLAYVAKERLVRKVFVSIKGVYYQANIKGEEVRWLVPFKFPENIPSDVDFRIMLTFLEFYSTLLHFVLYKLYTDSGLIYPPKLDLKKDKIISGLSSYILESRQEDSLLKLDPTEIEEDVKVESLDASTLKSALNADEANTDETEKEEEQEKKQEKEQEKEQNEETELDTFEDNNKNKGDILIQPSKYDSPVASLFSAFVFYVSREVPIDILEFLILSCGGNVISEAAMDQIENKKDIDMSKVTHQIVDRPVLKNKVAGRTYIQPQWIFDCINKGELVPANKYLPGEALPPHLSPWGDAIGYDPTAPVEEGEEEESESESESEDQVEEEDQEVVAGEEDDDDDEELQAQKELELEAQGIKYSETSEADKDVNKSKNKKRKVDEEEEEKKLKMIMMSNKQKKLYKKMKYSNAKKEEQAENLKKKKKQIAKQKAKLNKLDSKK
Chain of NET1-associated nuclear protein 1 (Q02931 whole entry): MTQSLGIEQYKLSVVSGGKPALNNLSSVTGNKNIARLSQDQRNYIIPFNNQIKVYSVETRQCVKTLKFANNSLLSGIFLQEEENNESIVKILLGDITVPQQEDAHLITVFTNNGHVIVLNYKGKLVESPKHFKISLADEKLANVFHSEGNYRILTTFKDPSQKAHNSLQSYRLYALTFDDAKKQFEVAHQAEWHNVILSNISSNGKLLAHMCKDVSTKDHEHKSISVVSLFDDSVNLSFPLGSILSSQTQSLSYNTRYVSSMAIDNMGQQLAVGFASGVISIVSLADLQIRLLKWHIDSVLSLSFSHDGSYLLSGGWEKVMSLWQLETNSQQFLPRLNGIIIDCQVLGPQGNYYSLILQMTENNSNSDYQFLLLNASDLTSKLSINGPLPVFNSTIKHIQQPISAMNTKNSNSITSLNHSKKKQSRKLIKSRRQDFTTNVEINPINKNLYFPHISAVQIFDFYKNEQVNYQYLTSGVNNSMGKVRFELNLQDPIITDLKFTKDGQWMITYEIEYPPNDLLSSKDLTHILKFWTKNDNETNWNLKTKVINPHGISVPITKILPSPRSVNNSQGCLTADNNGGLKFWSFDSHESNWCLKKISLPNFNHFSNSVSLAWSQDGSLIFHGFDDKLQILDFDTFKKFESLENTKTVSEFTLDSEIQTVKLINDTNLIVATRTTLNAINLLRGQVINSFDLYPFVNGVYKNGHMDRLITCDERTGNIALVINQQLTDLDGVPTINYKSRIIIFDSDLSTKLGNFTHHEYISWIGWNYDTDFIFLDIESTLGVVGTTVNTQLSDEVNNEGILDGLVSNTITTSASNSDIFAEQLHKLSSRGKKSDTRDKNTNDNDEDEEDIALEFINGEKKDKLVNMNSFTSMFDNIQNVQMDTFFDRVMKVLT
Chain of U3 small nucleolar RNA-associated protein 15 (Q04305 whole entry): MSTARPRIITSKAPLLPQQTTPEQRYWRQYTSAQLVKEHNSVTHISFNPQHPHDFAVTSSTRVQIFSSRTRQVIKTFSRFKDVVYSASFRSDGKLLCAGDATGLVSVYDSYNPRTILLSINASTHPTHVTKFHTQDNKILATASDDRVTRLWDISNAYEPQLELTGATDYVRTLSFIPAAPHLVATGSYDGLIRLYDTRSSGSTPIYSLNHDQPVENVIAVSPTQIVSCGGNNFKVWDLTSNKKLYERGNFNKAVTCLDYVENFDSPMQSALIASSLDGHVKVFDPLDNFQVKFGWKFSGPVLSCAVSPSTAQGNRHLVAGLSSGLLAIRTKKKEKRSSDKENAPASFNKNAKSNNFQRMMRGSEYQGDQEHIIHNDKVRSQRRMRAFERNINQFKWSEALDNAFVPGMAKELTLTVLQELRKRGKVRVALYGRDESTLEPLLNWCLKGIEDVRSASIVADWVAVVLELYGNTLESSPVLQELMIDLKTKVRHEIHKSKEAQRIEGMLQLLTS
Chain of Proteasome-interacting protein CIC1 (P38779 whole entry): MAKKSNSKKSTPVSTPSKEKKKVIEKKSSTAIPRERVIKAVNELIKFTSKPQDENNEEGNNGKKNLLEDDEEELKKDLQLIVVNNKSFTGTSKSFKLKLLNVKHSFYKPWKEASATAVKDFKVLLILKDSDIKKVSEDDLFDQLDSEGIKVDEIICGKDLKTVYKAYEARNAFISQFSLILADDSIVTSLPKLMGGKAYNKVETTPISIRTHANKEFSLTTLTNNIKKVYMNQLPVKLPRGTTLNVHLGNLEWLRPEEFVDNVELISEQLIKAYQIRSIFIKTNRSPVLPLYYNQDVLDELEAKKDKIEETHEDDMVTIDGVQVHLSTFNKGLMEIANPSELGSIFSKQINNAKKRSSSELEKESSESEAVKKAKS
Chain of Large ribosomal subunit protein uL3, P14126 (P14126 whole entry): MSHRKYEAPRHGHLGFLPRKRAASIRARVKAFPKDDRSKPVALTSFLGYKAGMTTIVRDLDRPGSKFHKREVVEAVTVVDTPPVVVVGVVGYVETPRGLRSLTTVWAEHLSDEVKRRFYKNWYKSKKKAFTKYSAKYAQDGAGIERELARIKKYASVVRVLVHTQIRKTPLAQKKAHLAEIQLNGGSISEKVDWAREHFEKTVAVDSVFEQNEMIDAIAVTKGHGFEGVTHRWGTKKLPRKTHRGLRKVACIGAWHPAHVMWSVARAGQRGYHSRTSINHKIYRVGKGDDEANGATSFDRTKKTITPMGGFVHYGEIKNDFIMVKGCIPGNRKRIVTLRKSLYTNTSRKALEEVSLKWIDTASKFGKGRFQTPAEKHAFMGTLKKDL

With Heat shock protein SSA1, P10591 the “listed as a hit” value [1] was “yes” and the “listed as a hit” value [2] was “yes”.

“Isocitrate dehydrogenase [NAD] subunit 2, mitochondrial, P28241” was tested, and the “listed as a hit” value [3] was “yes”.

In the case of “Small ribosomal subunit protein uS15, P05756”, the “listed as a hit” value [4] is reported as “yes” and the “listed as a hit” value [5] is reported as “yes”.

For “Large ribosomal subunit protein uL22A, P05740”, the “listed as a hit” value [6] was “yes”, the “listed as a hit” value [7] was “yes” and the “listed as a hit” value [8] was “yes”. For the same substance, the “listed as a hit” value (Zuotin) was “yes”.

With “Large ribosomal subunit protein eL22A, P05749” the “listed as a hit” value [9] was “yes”.

“Large ribosomal subunit protein eL32, P38061” was tested, and the “listed as a hit” value [10] was “yes”.

In the case of “Large ribosomal subunit protein eL27A, P0C2H6”, the “listed as a hit” value [11] is reported as “yes”.

“Large ribosomal subunit protein eL8A, P17076” was tested, and the “listed as a hit” value [11] was “yes”, the “listed as a hit” value (Pescadillo homolog) was “yes” and the “listed as a hit” value [12] was “yes”.

“Large ribosomal subunit protein uL3, P14126” was tested, and the “listed as a hit” value [13] was “yes”.

“Large ribosomal subunit protein uL30A, P05737” was tested, and the “listed as a hit” value [14] was “yes” and the “listed as a hit” value [15] was “yes”.

In the case of “Mitochondrial import inner membrane translocase subunit TIM16, P42949”, the “listed as a hit” value [16] is reported as “yes”.

With “U3 small nucleolar RNA-associated protein 8, P53276” the “listed as a hit” value [17] was “yes”.

In the case of “U3 small nucleolar RNA-associated protein 10, P42945”, the “listed as a hit” value [17] is reported as “yes”.

For Essential nuclear protein 1, P38333, the “listed as a hit” value [18] was “yes” and the “listed as a hit” value [19] was “yes”.

“rRNA 2'-O-methyltransferase fibrillarin, P15646” was tested, and the “listed as a hit” value (Nucleolar protein 56) was “yes” and the “listed as a hit” value (Nucleolar protein 58) was “yes”.

In the case of “Large ribosomal subunit protein eL8B, P29453”, the “listed as a hit” value (Pescadillo homolog) is reported as “yes” and the “listed as a hit” value [12] is reported as “yes”.

With Prohibitin-1, P40961 the “listed as a hit” value (Prohibitin-2) was “yes”.

In the case of Proteasome subunit alpha type-1, P21243, the “listed as a hit” value [20] is reported as “yes”.

For Proteasome subunit alpha type-3, P23638, the “listed as a hit” value [20] was “yes” and the “listed as a hit” value [21] was “yes”.

For Proteasome subunit beta type-4, P22141, the “listed as a hit” value [22] was “yes” and the “listed as a hit” value [21] was “yes”.

For “Probable proteasome subunit alpha type-7, P21242”, the “listed as a hit” value [23] was “yes”.

In the case of Sec sixty-one protein homolog, P38353, the “listed as a hit” value [24] is reported as “yes”.

rRNA processing protein RCL1, Q08096 was tested, and the “listed as a hit” value [25] was “yes”.

Nucleolar complex protein 2, P39744 was tested, and the “listed as a hit” value [26] was “yes”.

rRNA biogenesis protein RRP5, Q05022 was tested, and the “listed as a hit” value [26] was “yes”.

For Pescadillo homolog, P53261, the “listed as a hit” value [27] was “yes”.

In the case of “Ribosome biogenesis protein ERB1, Q04660”, the “listed as a hit” value [27] is reported as “yes”.

RuvB-like protein 1, Q03940 was tested, and the “listed as a hit” value (RuvB-like protein 2) was “yes”.

With “Small ribosomal subunit protein uS3, P05750” the “listed as a hit” value [28] was “yes”, the “listed as a hit” value [29] was “yes” and the “listed as a hit” value [30] was “yes”.

With “Ubiquitin-ribosomal protein eS31 fusion protein, P05759” the “listed as a hit” value [31] was “yes”.

For “Small ribosomal subunit protein uS7, P26783”, the “listed as a hit” value [32] was “yes” and the “listed as a hit” value [33] was “yes”.

In the case of “Small ribosomal subunit protein eS26A, P39938”, the “listed as a hit” value [33] is reported as “yes”.

For “Small ribosomal subunit protein eS1B, P23248”, the “listed as a hit” value [34] was “yes”.

For “Small ribosomal subunit protein eS21A, P0C0V8”, the “listed as a hit” value [30] was “yes”.

“Small ribosomal subunit protein eS28B, P0C0X0” was tested, and the “listed as a hit” value [35] was “yes”.

“Succinate--CoA ligase [ADP-forming] subunit beta, mitochondrial, P53312” was tested, and the “listed as a hit” value [36] was “yes”.

With “U3 small nucleolar RNA-associated protein 21, Q06078” the “listed as a hit” value [37] was “yes”.

“U3 small nucleolar RNA-associated protein 13, Q05946” was tested, and the “listed as a hit” value [37] was “yes”.

“U3 small nucleolar RNA-associated protein 5, Q04177” was tested, and the “listed as a hit” value [38] was “yes”.

“NET1-associated nuclear protein 1, Q02931” was tested, and the “listed as a hit” value [38] was “yes”.

With Nucleolar complex protein 4, Q06512 the “listed as a hit” value [39] was “yes”.

In the case of Periodic tryptophan protein 2, P25635, the “listed as a hit” value [40] is reported as “yes”.

For “Ribosomal RNA-processing protein 7, P25368”, the “listed as a hit” value [41] was “yes”.

In the case of “U3 small nucleolar ribonucleoprotein protein IMP3, P32899”, the “listed as a hit” value [42] is reported as “yes”.

With Golgi to ER traffic protein 4, Q12125 the “listed as a hit” value [43] was “yes”.

In the case of “U3 small nucleolar RNA-associated protein 6, Q02354”, the “listed as a hit” value [44] is reported as “yes”.
